SMILES strings stand for the structures. Records with an inconclusive call do not appear. Active and inactive are the calls of the source. Unless noted, calls come from the whole dose curve; as a rule, active = well fitted curve in the direction sought with a large enough effect; inconclusive = small, poorly fitted or top-dose-only effect, or another doubt; inactive = no such curve, though single readings can be large or run the other way.

From PubChem BioAssay (NCATS) come the findings set out here.

Sequence of Ferritin light chain (Equus caballus) (P02791 2-175 limits assumed): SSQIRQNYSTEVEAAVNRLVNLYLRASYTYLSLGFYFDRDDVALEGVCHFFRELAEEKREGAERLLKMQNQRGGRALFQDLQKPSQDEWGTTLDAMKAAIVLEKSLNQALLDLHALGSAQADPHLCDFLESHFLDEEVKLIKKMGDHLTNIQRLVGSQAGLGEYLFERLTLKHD

System in one assay: not listed separately
As to the kind of experiment: qHTS Assay for Identification of Small Molecule Inducers of Hypoxia Response (AID 2120; active = well fitted curve in the direction sought with a large enough effect in the signal ratio, with a control signal flat, not every such curve was filed as active; the % refers to the signal ratio; note: 0% is about no effect). As to conditions: hypoxia response reporter cells, beta-lactamase ratio readout; series mostly up to 104 µM; activation: at the top concentration. In a few lines:
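ME-180 HRE-bla cells plated in Opti-MEM/0.5% dialyzed FBS, rested 4-5 h, then dosed with compound titrations by pin tool. After 17 h at 37 degrees C, CCF4 dye loaded 2.5 h at RT; 460/530 nm ratio gave %Activity and AC50.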
(In general: In qHTS, concentration-response curves come from the screen itself.)
Regarding `CCOP(=S)(OCC)Oc1cc(C)nc(C(C)C)n1`, the “activation” value was 1.13% (inactive).

As for `C[C@]12C/C(=C/O)C(=O)C[C@@H]1CC[C@@H]1[C@@H]2CC[C@@]2(C)[C@H]1CC[C@]2(C)O`, the “activation” value was 2.05% (inactive).

In the case of `OCCOc1ccccc1`, the “activation” value is -0.664% (inactive).

Regarding `Oc1ccccc1-c1ccccc1`, the “activation” value was 0.297% (inactive).

In the case of `c1ccc2c(c1)Nc1ccccc1S2`, the “activation” value was 0.215% (inactive).

A further assay deals with Ferritin light chain (Equus caballus) (UniProt P02791). As to the kind of experiment: qHTS Validation Assay for Identification of Novel General Anesthetics (AID 2323). Note: % is set by controls: 0 for no effect and ±100 for the full control effect. As to conditions: horse apoferritin, anesthetic-site fluorescent probe displacement; series mostly up to 76.9 µM; activity change, negative = inhibition: at the top concentration. In a few lines:
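10 uM horse-spleen apoferritin + 1-AMA (50% saturated, PBS); cpd pin-transferred, 10 min RT. Ex 380/Em 535 nm endpoint. Activity normalized between free 1-AMA and 1-AMA/apoferritin; 4-parameter Hill fit of concentration-response.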
For `c1ccc(C2CC2)c(OCC2=NCCN2)c1`, the “activity change, negative = inhibition” value is -5.82% (inactive).

`CC[N+](CC)(CC)CC`: the “activity change, negative = inhibition” value was -12.3% (inactive).

Turning to `O=c1[nH]c2ccccc2n1CCCN1CCC(n2c(=O)[nH]c3cc(Cl)ccc32)CC1`, the “activity change, negative = inhibition” value was -9.85% (inactive).

Regarding `c1ccc2c(c1)OCC(C1=NCCN1)O2` (configuration not stated), the “activity change, negative = inhibition” value is 3.12% (inactive).

For `COc1ccc(Cc2nccc3cc(OC)c(OC)cc23)cc1OC`, the “activity change, negative = inhibition” value was -13.6% (inactive).

As to `COc1ccccc1N1CCNCC1`, the “activity change, negative = inhibition” value was -1.84% (inactive).

`CCC1(C2=NCCN2)Cc2ccccc2O1` (configuration not stated): the “activity change, negative = inhibition” value was -1.96% (inactive).

As for `Clc1cccc(N2CCNCC2)c1`, the “activity change, negative = inhibition” value was -5.48% (inactive).

Take `N#CC(C#N)=Cc1ccc(O)c(O)c1`: the “activity change, negative = inhibition” value was -14.6% (inactive).

With `O=C1NCN(c2ccccc2)C12CCN(CC1COc3ccccc3O1)CC2` (configuration not stated), the “activity change, negative = inhibition” value was -14.4% (inactive).

For `COC[C@H]1OC(=O)c2coc3c2[C@@]1(C)C1=C(C3=O)C2CCC(=O)[C@@]2(C)C[C@H]1OC(C)=O` (some centres not stated), the “activity change, negative = inhibition” value is -6.69% (inactive).

For `CCn1cc(C(=O)O)c(=O)c2ccc(C)nc21`, the “activity change, negative = inhibition” value is -4.59% (inactive).
